According to PMC5540273 (PLoS ONE, 2017):

System: QSK
Settings: concentration: 1 μM, replicates: in singlicate; n = 1
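Further: KINOMEscan kinase panel screen.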

Point of comparison: `Nc1nccc(-c2c(-c3ccc(F)cc3)ncn2C2CCN(Cc3ccccc3)CC2)n1` [SB-219980], “%Inh” value 0%. Against it:
- COc1ccc(Nc2nccc(NCCNC(=O)Nc3cc(C)ccc3C)n2)cc1 [GSK1379899] — the same, 0%
- Cn1cnc2c(N)ncnc21 [SKF-97623] — the same, 0%
- Fc1ccc(-c2nc[nH]c2-c2ccncc2)cc1 [SB-217360] — higher, 17%
- CNc1nc(-c2ccc3c(N)n[nH]c3c2)cc(N2C[C@@H](C(=O)Nc3ccccc3)CC[C@H]2C)n1 [GSK2298859] — higher, 18%
- Nc1ncnc2occ(-c3ccc4c(c3)CCN4C(=O)Cc3cc(F)ccc3F)c12 [GSK2645446] — the same, 0%
- COc1ccc2cc(-c3nc(-c4ccccc4C(C)C)[nH]c3-c3ccncc3)ccc2c1 [SB-660566] — higher, 2%
- COc1cc2ncnc(Nc3cccc(Br)c3)c2cc1OC.Cl [GI230329] — higher, 11%
- CC(=O)c1cccc(NC(=O)NC2CCN(c3ccnc(Nc4ccc(F)cc4)n3)C2)c1 (stereo not shown) [GSK1379710] — higher, 4%
- Cc1c(Cn2c3ccccc3n3c(=O)cc(N4CCOCC4)nc23)cccc1C(F)(F)F [GSK2306394] — the same, 0%
- CCc1ccc(-c2ccc3c(c2)-c2n[nH]cc2S(=O)(=O)N3C)cc1 — higher, 14%
- COc1ccc(-c2coc3ccc(-c4nnc(C)o4)cc23)cc1 — the same, 0%
- COc1cccc(CNC(=O)NC2CCN(c3ccnc(Nc4ccc(F)cc4)n3)C2)c1 (stereo not shown) [GSK1379723] — higher, 2%
- COC(=O)C(Cc1ccccc1)NC(=O)NC1CCN(c2ccnc(Nc3ccc(F)cc3)n2)C1 (stereo not shown) [GSK1379714] — the same, 0%
- COc1ccc(Nc2nccc(N3CCC(NC(=O)C(C)c4ccc(Cl)cc4)C3)n2)cc1 (stereo not shown) [GSK1379735] — the same, 0%
- Cc1ccccc1Cn1ccn2c(=O)cc(N3CCOCC3)nc12 [GSK2269905] — the same, 0%
- NS(=O)(=O)c1cccc(N/C=C2\C(=O)Nc3ccc(S(=O)(=O)Cc4c(Cl)cccc4Cl)cc32)c1 [GSK398099] — higher, 11%
- O=c1cc(N2CCOCC2)nc2n(Cc3ccccc3F)ccn12 [GSK2297428] — the same, 0%
- CC[C@@H]1CO[C@H](C(=O)Nc2ccccc2)CN1c1cc(-c2ccc3c(N)n[nH]c3c2)nc(NC)n1 [GSK2376236] — the same, 0%
- CNc1nc(-c2ccc3c(N)n[nH]c3c2)cc(N2C[C@@H](C(=O)NC3CCCCC3)OC[C@H]2C)n1 [GSK2375584] — the same, 0%
- O=c1cc(N2CCOCC2)nc2n(Cc3cccc(Cl)c3Cl)c3ccccc3n12 [GSK2299009] — the same, 0%
- c1ccc(-c2ccnc3[nH]ccc23)cc1 [SB-693578] — higher, 15%
- Cn1cncc1C(=O)NC1CCN(c2ccnc(Nc3ccc(F)cc3)n2)C1 (stereo not shown) [GSK1379717] — the same, 0%
- COc1ccc(Nc2nccc(N3CCC(NC(=O)c4cc5ccccc5s4)C3)n2)cc1 (stereo not shown) [GSK1379738] — the same, 0%
- COc1ccc(CSc2nnc(-c3ccc4ncsc4c3)o2)cc1C(F)(F)F — the same, 0%
- COC(=O)C(NC(=O)NC1CCN(c2ccnc(Nc3ccc(F)cc3)n2)C1)c1ccccc1 (stereo not shown) [GSK1379712] — higher, 6%
- CS(=O)(=O)Cc1ccc(Nc2nccc(-c3c(-c4cccc(NC(=O)C5CCCCC5)c4)nn4ncccc34)n2)cc1 [GSK350559] — higher, 34%
- Cc1ccc(-c2nc(Nc3ccncc3)c3ccccc3n2)s1 [GSK189015] — higher, 6%
- Cc1ccc(NC(=O)Nc2ccc(Cl)c(C(F)(F)F)c2)cc1-c1ccc(C(=O)Nc2ccncc2)cc1 [GSK1398470] — higher, 9%
- CC(C)c1cc(-c2ccc3c(N)n[nH]c3c2)nc(N)n1 [GSK2250882] — higher, 4%
- Cc1nccc(-c2c(-c3ccc(F)cc3)ncn2CCCN2CCOCC2)n1.Cl [SB-282975] — higher, 26%
- FC(F)(F)c1ccccc1-c1cc(-c2c[nH]nc2-c2ccccn2)ccn1 [GW679396] — the same, 0%
- Cc1ccc(NC(=O)Nc2ccccc2)cc1-c1ccc(C(=O)Nc2ccncc2)cc1 [GSK1398471] — higher, 13%
- Cn1cncc1-c1cc2c(Nc3ccc(OCc4ccccc4)cc3)ncnc2cn1 [GW281179] — the same, 0%
- Cc1c(Cn2c(C)c(C)n3c(=O)cc(N4CCOCC4)nc23)cccc1C(F)(F)F [GSK2328680] — higher, 6%
- COc1ccc(Nc2nccc(-c3ccc(NC(=O)c4cc5cc(F)ccc5[nH]4)cc3)n2)cc1 [GSK1229496] — the same, 0%
- Fc1ccc(-c2nc3n(c2-c2ccncc2)CCS3)cc1 [GI98581] — higher, 11%
